Sampled rows, rich in hits. Any-hit rate of the full collection: about 18%.
TDP1 cell noCPT: qHTS for Inhibitors of human tyrosyl-DNA phosphodiesterase 1 (TDP1): qHTS in cells in absence of CPT; DT40 Tdp1-/- hTDP1 cells, no CPT, ATP luminescence, 48 h; hit rate 15% among 420,000; AID 686978, 2013; Potency, µM (doses to about 46.2 µM), without a hit: top-dose activity change, negative = growth inhibition, usual class: inhibitors; further: potency means the concentration at half of the fitted maximal effect; nearly all actives have a fitted effect of over 55% in size
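Growth kinetics read by CellTiter-Glo luminescence after ≥48 hr at 37 °C. Cells: DT40 Tdp1-/- stably carrying human TDP1, 400 per well, compound exposure in the absence of CPT (DMSO vehicle).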
LDHA block: blocks human lactate dehydrogenase A | P00338 | purified LDHA, NADH/diaphorase-resazurin fluorescence; stronger effect = lower value | activity change, % (values are at about 110 or 230 µM) | hit rate 0.15% among 480,000 | AID 1347041; in the data active means activity change below about -30%; inconclusive means mostly about -25% to -30%;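 further: plate controls were DMSO wells for no effect and wells without enzyme for full effect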
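Remaining NADH was detected by diaphorase (0.133 mg/mL) converting 37 µM resazurin to fluorescent resorufin, read at 0 and 20 minutes. The preceding 5-minute room-temperature reaction used 2 nM LDHA, 0.2 mM sodium pyruvate and 0.06 mM NADH at pH 7.4.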
IL1B secr inh: inflammasome signaling inhibition, IL-1 beta readout. THP-1 LPS/ATP IL-1B secretion, AlphaLISA, 16 h; stronger effect = lower value. AID 743279. activity change, % at 57.5 µM. hit rate 4.7% among 360,000; in the data active means activity change below about -50%; inconclusive means mostly about -30% to -49%
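THP-1 cells pretreated 1 hr with compounds (up to 57.5 uM final), then stimulated with LPS (250 ng/mL final) plus ATP (1.25 mM final); secreted IL-1B measured by AlphaLISA after 16 hr, decreased signal indicating inhibition.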
RORg inh: inhibitors of mouse ROR gamma transcriptional activity | P51450 | Drosophila S2 Gal4-RORgamma UAS-luciferase reporter, 20 h | Potency, µM (top dose mostly 53.6 µM), without a hit: at the highest dose activity change, negative = inhibition, usual class: inhibitors | hit rate 5.4% among 310,000; further: potency means the concentration at half of the fitted maximal effect; nearly all actives have a fitted effect of over 60% in size
Target sequence (P51450 whole entry, looked up, the tested form may be a part): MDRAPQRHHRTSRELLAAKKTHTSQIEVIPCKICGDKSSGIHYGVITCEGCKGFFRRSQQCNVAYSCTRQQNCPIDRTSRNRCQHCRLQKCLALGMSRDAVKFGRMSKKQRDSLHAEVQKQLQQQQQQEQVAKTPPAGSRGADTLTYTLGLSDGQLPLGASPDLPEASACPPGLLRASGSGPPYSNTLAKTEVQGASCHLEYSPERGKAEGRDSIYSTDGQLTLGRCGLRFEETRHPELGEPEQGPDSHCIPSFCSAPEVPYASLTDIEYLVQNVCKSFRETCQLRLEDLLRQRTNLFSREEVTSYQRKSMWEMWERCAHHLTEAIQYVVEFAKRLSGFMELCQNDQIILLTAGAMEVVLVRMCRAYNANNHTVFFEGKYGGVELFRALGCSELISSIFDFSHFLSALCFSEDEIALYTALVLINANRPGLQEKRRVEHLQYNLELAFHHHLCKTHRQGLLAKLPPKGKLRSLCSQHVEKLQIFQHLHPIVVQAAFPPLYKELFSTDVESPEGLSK
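Drosophila S2 cells stably expressing Gal4-DBD/mouse RORγ fusion under metallothionein promoter plus UAS-luciferase; compound 1 h, then 700 uM CuSO4 induction for 20 h at ambient temperature; inhibition read as reduced luminescence.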
VP16 counter: counter-screen for ROR gamma inhibitors: Gal4-VP16 reporter | Potency, µM (highest dose often 53.6 µM), inactives show top-dose activity, negative = inhibition, hits mostly inhibitors | hit rate 3.5% among 310,000 | Drosophila S2 Gal4-VP16 UAS-luciferase, luminescence, 20 h;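 further: Gal4-VP16 expression switched on by copper sulfate through the metallothionein promoter; potency means the concentration at half of the fitted maximal effect; nearly all actives have a fitted effect of over 50% in size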
DT40 TDP1 CPT: growth inhibition of DT40 Tdp1-/-;hTDP1 cells with camptothecin (screen for TDP1 inhibitors) | hit rate 12% among 420,000 | chicken DT40 Tdp1-/-;hTDP1 cells + 20 nM CPT, ATP luminescence, 48 h | AID 686979 | Potency, µM (series often up to 46.2 µM), inactives show at the highest dose activity change, negative = growth inhibition, actives largely listed as inhibitors; further: potency means the concentration at half of the fitted maximal effect; nearly all actives have a fitted effect of over 55% in size
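Chicken DT40 Tdp1-/- cells complemented with human TDP1, 400 cells/well, exposed to compounds plus 20 nM camptothecin for at least 48 h at 37 C; viability read as ATP content by CellTiter-Glo luminescence.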
An asterisk follows results filed as active; ? = inconclusive; . = no result given; [ ] = another dose, or the depositor's remark. Unless noted, the call rests on the fitted dose curve; in most records, active means well fitted curve in the direction sought with a large enough effect; inconclusive means small, poorly fitted or top-dose-only effect, or another doubt; inactive means no such curve, though single readings can be large; an effect the other way counts as inactive or inconclusive. Unless noted, on the % scale 0 is the no-effect control and ±100 the full control effect.

SMILES	TDP1 cell noCPT	LDHA block	IL1B secr inh	RORg inh	VP16 counter	DT40 TDP1 CPT
Cc1ccc(-c2nnc(Nc3cccc(O)c3)c3ccccc23)cc1S(=O)(=O)NCC1CCCO1 (stereo unspecified)	23.1µM*	-7.8	.	.	.	?
CC(C)N(/C=C/C(=O)C(F)(F)F)C(C)C	.	-3.0	.	.	.	.
COC(=O)c1ccc(CSc2c(C(C)C)cnc3c2c(=O)n(C)c(=O)n3C)cc1	23.1µM*	-1.4	.	.	.	?
N#Cc1ccc(Cl)cc1N=C/C(Br)=C/c1ccccc1	.	2.8	.	.	.	.
CCCOc1ccccc1C(=O)Nc1cccc(-c2nc3ccccc3o2)c1	.	1.0	.	.	.	.
CCc1cc2c(cc3c(=O)n(CC(=O)NC4CCC(C)CC4)nc(CC)n32)s1 (stereo unspecified)	?	-0.9	.	.	.	?
CCn1c(=O)[nH]c(=O)c2c(C(=O)O)cc(C3CC3)nc21	.	0.3	.	.	.	.
CCOC(=O)c1c(C)oc2nc(C)nc(N3CCN(c4ccccc4F)CC3)c12	7.31µM*	-21.0	.	.	.	14.6µM*
Cc1ccc2nc(C)c(C(=O)/C=C/c3ccccc3)c(-c3ccccc3)c2c1	.	-1.0	.	.	.	.
O=C(NCC(F)(F)F)c1cc2c(c(-c3cccc(-c4ccccc4F)c3)n1)[C@H](CCO)N(C(=O)CC1CC1)C2	20.6µM*	-2.6	-23.5	.	.	16.4µM*
COc1ccc(CCNC(=O)c2cc3c(=O)n(C)c4ccccc4c3n2C)cc1OC	16.4µM*	-2.9	-3.1	-1.3%	0.2%	?
CC(C)(C)NC(=O)c1cccc(NC(=O)c2ccc(Cl)c(Cl)c2)c1	.	2.9	.	.	.	.
CCN(Cc1ccccc1)S(=O)(=O)c1ccc(F)c(C(=O)Nc2ccc(C(C)C)cc2)c1	18.4µM*	-9.5	.	.	.	14.6µM*
CCC(=O)N1CCN(c2ccc(NC(=O)c3cc4ccccc4o3)cc2)CC1	18.4µM*	-4.6	-29.9	?	7.0%	?
CCOC(=O)c1c(-c2ccc(OC)cc2)csc1NC(=O)CCN1CCOCC1	18.4µM*	-13.8	-9.9	-26.9%	-23.7%	?
O=S(=O)(N=C1C=CC(=NS(=O)(=O)c2ccccc2)c2ccccc21)c1ccccc1	6.51µM*	16.6	0.0	.	.	7.31µM*
CCCCCOC(=O)c1[nH]c2c(c1C)C(=O)C(C(=O)OC)C(C)C2 (stereo unspecified)	18.4µM*	13.6	?	?	10.0%	9.2µM*
Cc1oc(-c2cccs2)nc1CC(=O)N1CCOCC1	.	8.4	.	.	.	.
COc1ccc(C2Nc3ccccc3C(=O)N2O)cc1OC (stereo unspecified)	?	16.1	10.3	-18.4%	13.3%	?
COc1cccc(C(=O)N(Cc2cc3ccc(C)cc3nc2N(C)C)C2CC2)c1OC	-97.5%	.	.	.	.	-26.5%[9.04 µM]
Cc1ccc(C(CNC(=O)CCc2nc(-c3cccnc3)no2)N(C)C)cc1 (stereo unspecified)	.	-4.2	.	.	.	.
CCCCN1C(=O)C2(/C(=C(\O)c3ccc(OC)c(C)c3)C(=O)C(=O)N2CCOC)c2ccccc21 (stereo unspecified)	.	10.9	.	.	.	.
Cc1ccccc1NC(=O)c1ccc(F)c(S(=O)(=O)N2CCCCC2)c1	4.2%	-0.3	-2.0	35.4%	13.7%	-19.7%
CCCOc1ccc(Oc2nc(NCC(C)C)nc(N(C)C)n2)nn1	13µM*	2.5	.	.	.	?
Cc1ccc2nc(-c3ccccn3)c(NC3CCCC3)n2c1	0.326µM*	4.0	-13.7	3.9%	-2.1%	1.3µM*
SMILES	TDP1 cell noCPT	LDHA block	IL1B secr inh	RORg inh	VP16 counter	DT40 TDP1 CPT
CCOc1ccc(-c2[nH]nc3c2C(c2cc(OC)c(OC)cc2Br)C(C#N)=C(N)O3)cc1 (stereo unspecified)	.	1.1	.	.	.	.
CCN1CCN(c2cc(C(C)(C)C)nc3c(-c4ccccc4)c(C)nn23)CC1	18.4µM*	3.1	?	-0.7%	-1.3%	?
COc1ccccc1NC(=O)N1CCN(c2ccnc3cc(Cl)ccc23)CC1	16.4µM*	-12.2	-74.5*	-9.7%	-20.7%	?
Cc1ccc(C)c(S(=O)(=O)c2nnn3c2nc(NCc2ccc4c(c2)OCO4)c2sccc23)c1	?	5.6	.	.	.	18.4µM*
CC(C)CCN1C(N(C)C)=NC[C@@H]1C	5.3%	-7.0	-14.6	.	.	9.3%
N#CC1(NC(=O)CSc2nc(-c3cccs3)nc3ccccc23)CCCCC1	.	-9.7	.	.	.	.
Cc1n[nH]c(=S)n1/N=C/c1ccc(-c2ccc(Cl)cc2)o1	-3.5%	-2.2	13.6	.	.	2.3%
COc1ccc(-c2noc(N3CCC(C(=O)Nc4cccc(OC)c4)CC3)n2)cc1	?	-8.8	1.2	-13.2%	-25.0%	18.4µM*
COc1cc(/C=N/NC(=O)CC23CC4CC(CC(C4)C2)C3)cc(Br)c1OCC(=O)N(C)C	18.4µM*	0.5	-24.7	11.6%	?	20.6µM*
COc1cccc(C(=O)NNC(=O)c2cccnc2)c1	13.1%	4.3	11.4	-3.2%	-5.7%	2.2%
CCCCNC(=O)CO/N=C(\C)c1cc2ccccc2o1	?	-3.7	-23.7	-1.9%	4.1%	?
CCC(C)Sc1cccc(-c2nc3ccc(Cl)cn3c2NCc2ccccc2)c1 (stereo unspecified)	16.4µM*	-3.3	-54.2*	.	.	23.1µM*
CC(C)=CCCC(C)CN1CCC(N2CCC(C(=O)N3CCCC3)CC2)CC1 (stereo unspecified)	16.4µM*	-11.8	0.0	?	-17.3%	?
Cc1ccsc1C1Nc2ccccc2C(=O)N1O (stereo unspecified)	?	-0.9	7.7	15.8µM*	?	?
Cc1nc2cc(-c3ccccc3)nn2c(N)c1-c1ccccc1	?	-0.8	-1.0	.	.	-11.4%
CCC(NCc1ccc(C(N)=O)cc1)c1ccc(Cl)cc1 (stereo unspecified)	.	9.3	.	.	.	.
CN1CCN(CC(O)COc2ccccc2)CC1 (stereo unspecified)	-1.9%	-5.3	29.6	-23.8%	-6.2%	1.7%
Cc1ccc(C(=O)Nc2ccncc2)c(C)c1	?	-3.2	-20.9	17.7%	3.0%	?
Cc1ccc(C(NC(=O)N2CCOCC2)C(Cl)Cl)cc1F (stereo unspecified)	5.9%	0.3	20.3	?	-10.7%	?
O=C(c1csnn1)N1CCC[C@@]2(CCN(C(c3ccccc3)c3ccccc3)C2)C1	18.4µM*	.	.	0.0%	28.8%	?
CC(CC(=O)C(C#N)C(=O)Nc1ccccc1F)c1ccc(F)cc1 (stereo unspecified)	.	-6.6	.	.	.	.
COc1ccc2c(c1)CC(C(=O)NCCCN1CCN(c3ccc(F)cc3)CC1)CO2 (stereo unspecified)	25.9µM*	-0.9	.	.	.	20.6µM*
O=C(O)/C=C/c1ccc2c(c1)S(=O)(=O)N(C1CCCC1)[C@H]2CC(=O)O	-3.3%	.	.	.	.	-16.9%
COC(=O)c1c(C)oc2c1cc(NS(=O)(=O)c1c(C)cc(C)cc1C)c1ccccc12	20.6µM*	17.2	.	.	.	11.6µM*
COc1ccccc1NC(=O)Cn1nc(C(=O)O)c2ccccc2c1=O	.	7.3	.	.	.	.
